Source: PubChem (National Center for Advancing Translational Sciences (NCATS))
Compounds with a hit are over-represented: about 7.9% of the library has one in this group of screens.
MARV entry inh: Marburg virus entry inhibition; actives 1.8% (n = 300,000); Marburg virus pseudotyped entry inhibition, cell reporter; Potency, µM (top dose mostly 37.8 µM), for the others: at the highest dose activity change, negative = inhibition, usual class: inhibitors; calls by dose curve; tested in HEK293 cells; note: potency is the fitted concentration of half-maximal effect
Lassa entry inh: Lassa virus entry inhibition; AID 540256; Potency, µM (top dose mostly 37.9 µM), inactives show top-dose activity change, negative = inhibition, most hits filed as inhibitors; actives 1.2% (n = 300,000); Lassa virus pseudotype entry inhibition, cell reporter; calls by dose curve; tested in HEK293 cells; note: potency is the fitted concentration of half-maximal effect; nearly all actives have a fitted effect of over 50% in size
FMDV antiviral: blocks foot and mouth disease virus; FMDV antiviral cell-based qHTS; Potency, µM (top dose mostly 57.9 µM), inactives show at the top dose activity change, negative = inhibition, actives largely listed as inhibitors; actives 1.2% (n = 410,000); AID 1159524; calls by dose curve; tested in HEK293T cells; note: read-out not given here; potency is the fitted concentration of half-maximal effect; nearly all actives have a fitted effect of over 45% in size
HCV inh: inhibitors of hepatitis C virus infection | Potency, µM (titrated, usually from 41.8 µM), for inactives: at the highest dose activity change, negative = inhibition, usual class: inhibitors | actives 3.4% (n = 340,000) | AID 651820 | Huh7.5.1 HCVcc-Cre infection, luciferase reporter, 44 h; active = well fitted inhibition curve with a large enough effect; inconclusive = small, poorly fitted or top-dose-only effect, or another doubt; inactive = no such curve, though single readings can be large or run the other way; note: potency is the fitted concentration of half-maximal effect
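After 44 h co-culture of compound, cells and HCVcc-Cre (~0.5 moi), substrate is added for 15 min at room temperature and luciferase measured over 15 sec. Cells were seeded at 1,000/well and pre-cultured 4 h.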
HCMV inh: inhibitors of human cytomegalovirus; HFF cells, HCMV-luciferase reporter, 72 h; stronger effect = lower value; activity change, negative = inhibition, % at 57.5 µM; actives 4.5% (n = 410,000); in the data active = activity change below about -60%; inconclusive = no clear call, values can overlap the other calls; inactive = above about -39%
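Two-dose cell screen: HFF monolayers treated with compounds and infected with luciferase-expressing HCMV at 1 PFU/cell, 72 h at 37C, then lysed for luciferase measurement.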
Starred values were filed as active, the others as inactive; ? = inconclusive; · = not tested or not shown; + = active, no number; ! = a repeat was not active; [ ] = dose if it differs, or a comment. % is set by controls: 0 for no effect and ±100 for the full control effect.

SMILES	MARV entry inh	Lassa entry inh	FMDV antiviral	HCV inh	HCMV inh
CCC1CN(Cc2cccc3nccnc23)Cc2cc(OC)ccc2O1 (stereo not drawn)	·	·	1.4%	·	·
Cc1ccc(Nc2cc(C)c(C#N)c3nc4ccccc4n23)cc1Cl	6.8%[46.1 µM]	?	0.0%	·	10.0
Cc1cccc(N2CCN(C(=O)CCS(=O)(=O)c3ccc4c(c3)oc(=O)n4C)CC2)c1C	-2.5%[46.1 µM]	?	?	11.2µM*	-61.6*!
Cc1ccc(/C=N/Nc2ccnc3cc(Cl)ccc23)c(C)c1	?	?	39.8µM*	10µM*	-76.0*
O=C(Nc1ccc([N+](=O)[O-])cc1)c1cncc(Br)c1	·	·	7.6%	-7.6%	-85.2*
COc1ccc(CCn2c(=N)c(C(=O)NC3CCCC3)cc3c(=O)n4ccccc4nc32)cc1	1.7%[46.1 µM]	-4.2%[46.1 µM]	-16.9%	?	-101.2*
Cc1ccc(Cl)cc1N1CCN(C(=O)c2cnn(-c3ccc(Cl)cc3)c2C2CCNCC2)CC1	·	?	-24.7%	·	-101.3*
O=C(Cc1cc(=O)oc2cc(O)ccc12)NN=Cc1ccc(N(CCCl)CCCl)cc1	4.47µM*	?	-25.9%	-14.2%	?
Cc1ccc(OCCCCCCN2CCNCC2)cc1	14.1µM*	5.2%	4.8%	?	53.3
FC(F)(F)c1cnc(N2CCCN(C(=S)Nc3ccccc3)CC2)c(Cl)c1	?	?	?	?	-84.9*
CS(=O)(=O)N1CCc2cc(S(=O)(=O)NCCNS(=O)(=O)c3ccc4c(c3)CCN4S(C)(=O)=O)ccc21	12.6%[46.1 µM]	-18.2%	25.7%	2.4%	-21.5
Cn1cnc(S(=O)(=O)N2CCC(C(=O)Nc3ccc(Cl)c(C(F)(F)F)c3)CC2)c1	·	17.7%[46.1 µM]	?	·	-75.9*
COc1ccc(CNC(=O)c2cc(C3CC3)nc3c2cnn3C(C)C)cc1OC	·	·	?	?	-30.2
O=C(Nc1ccc(Oc2cccnc2)cc1)c1ccc([N+](=O)[O-])cc1	2.1%[46.1 µM]	0.2%	-5.4%	?	-16.9
Cc1nc2cc(NC(=O)[C@@H]3C[C@@H](Sc4ccccn4)CN3Cc3ccc4c(c3)OCCO4)ccc2s1	·	·	4.5%	·	·
CN(C)c1ccc(CN(CC2CCCO2)C(=O)COc2ccccc2Cl)cc1 (stereo not drawn)	-13.5%[46.1 µM]	?	-15.6%	·	-35.1
Cc1ccc(C(=O)Cn2c(=N)n(CCN3CCOCC3)c3ccccc32)cc1	·	·	-9.1%	-17.8%	72.4
CCOC(=O)C1CCN(CC(=O)Nc2c(C(=O)OC)[nH]c3ccc(Cl)cc23)CC1	10µM*	?	?	10µM*	59.7
O=C(CSc1nc2ccc(Cl)cc2[nH]1)N1CCN(C(=O)c2ccco2)CC1	7.2%	7.1%	-13.2%	-14.9%	-64.6*
O=C(Cn1cccc1C(=O)c1ccccc1)NCCC1=CCCCC1	-22.8%[14.2 µM]	-1.6%	14.6%	-2.1%	-64.3*
CCCc1cc2c(=O)c(-c3ccc4c(c3)OCCO4)coc2cc1OC(=O)c1ccco1	?	-26.0%	55.0%	-0.6%	34.5
CN1CCN(C(=O)c2ccc3c(c2)N(Cc2ccc(C(F)(F)F)cc2)C(=O)c2ccccc2S3)CC1	?	-0.3%[46.1 µM]	-11.2%	·	-14.7
CCc1ccccc1NC(=O)CC(c1ccc(F)cc1)N1Cc2ccccc2C1=O (stereo not drawn)	·	?	9.8%	·	-25.8
Cc1ccc(NC(=O)CSc2nc3ccccc3n2CC(=O)N(C)C2CCCCC2)cc1C	·	?	-4.9%	·	-13.7
CCc1ccc(-c2nc(SCC(=O)NCC3CCCO3)c(-c3ccc(F)cc3)[nH]2)cc1 (stereo not drawn)	-13.1%[46.1 µM]	-14.2%[46.1 µM]	3.0%	·	-28.8
SMILES	MARV entry inh	Lassa entry inh	FMDV antiviral	HCV inh	HCMV inh
O=S(=O)(c1ccc2c(c1)OCCO2)N1CCC(c2nc3ccccc3[nH]2)CC1	?	-4.4%	?	3.8%	3.2
COc1ccc(CNC(=O)c2cc3c(=O)n(Cc4cccnc4)ccc3nc2C)cc1	·	-1.2%[46.1 µM]	-5.2%	·	-3.7
COc1ccc(C(=O)Nn2c(SCC(=O)NCC3CCCO3)nc3ccccc3c2=O)cc1 (stereo not drawn)	?	7.3µM*	11.2µM*	-8.9%	?
O=C(c1ccc(-c2nc3ccccc3s2)s1)N1CCOCC1	?	3.55µM*	8.91µM*	?	-71.5*
CC(=O)Nc1ccc(S(=O)(=O)N[C@H]2CC[C@@]34CCCN3C(=O)CCC[C@H]4[C@H]2Cc2ccccc2)cc1	·	·	·	·	-7.5
CCC(=O)N1CCc2cc(Br)cc(S(=O)(=O)Nc3ccccc3C(=O)OC)c21	?	0.9%[46.1 µM]	31.5%	·	5.6
CCOc1ccc(N(CC)C(=O)CSc2n[nH]c(-c3ccccc3)n2)cc1	·	?	-15.8%	·	-6.1
Cc1ccn2c(=O)c(C(=O)NC(C)c3ccccc3)c(O)nc2c1 (stereo not drawn)	?	·	-2.3%	·	-70.2*
Cc1nc2nc(SCC(=O)NCCCN3CCCCCC3)nn2c(C)c1Cc1ccccc1Cl	·	·	4.0%	?	+
COc1ccccc1NS(=O)(=O)c1cc(NC(=O)CC(C)(C)C)ccc1N1CCOCC1	?	-27.2%	56.0%	?	?
COC(=O)c1c(C)noc1-c1ccc(Cl)cc1	·	·	5.5%	21.9%	-63.8*
CC(=O)OC[C@H]1O[C@H](CC=NO[C@H](C)c2cn([C@H](CO)Cc3ccccc3)nn2)C=C[C@@H]1OC(C)=O	13.0%[14.2 µM]	-20.8%[14.3 µM]	·	·	·
CC(=O)c1ccccc1-c1ccc2c(c1)CC(CNC(=O)Cc1c[nH]c3ccccc13)O2 (stereo not drawn)	·	·	-0.4%	·	·
CCCCn1c(N)c(N(CC)C(=O)c2cccs2)c(=O)[nH]c1=O	11.8%	4.9%	-1.7%	-1.8%	-60.5*
Cc1cc(C)c(NC(=O)c2ccc(CN3CCc4ccccc4C3)cc2)c(C)c1	?	15.8µM*	?	8.91µM*	-34.4
COc1ccccc1N(C(=O)c1snc(C(N)=O)c1N)C(C(=O)NC1CCCC1)c1ccco1 (stereo not drawn)	?	?	-4.4%	0.1%	?
O=C(CN1C2=NCCCN2c2ccccc21)c1ccc2c(c1)OCO2	?	?	·	11.2µM*	-27.7
O=C(c1c[nH]c(C(=O)N2CCN(c3ccccc3F)CC2)c1)c1cccc(Cl)c1Cl	?	?	-29.9%	25.1µM*	-19.3
COc1ccc(/C=C2/CCc3ccccc3C2=O)cc1OC	-21.7%	?	-0.8%	?	?
COc1ccccc1Nc1nn2c(=O)c3ccc(C(=O)NCCC4=CCCCC4)cc3nc2s1	·	?	?	·	-105.5*
Cc1ccc(Nc2ncnc3sc(C)c(C)c23)cc1C	18.9%	14.6%	9.0%	?	34.6
CCN1/C(=C/c2ccc3ccccc3[n+]2CCCS(=O)(=O)[O-])C=Cc2cc(C)ccc21	23.1%[46.1 µM]	14.1%[46.1 µM]	?	20.8%	-33.6
CC(Sc1ncc(S(=O)(=O)c2ccc(C(C)C)cc2)c(N)n1)C(=O)Nc1ccccc1 (stereo not drawn)	·	?	?	·	-73.8*
COc1cc(C2C(C#N)=C(N)N(N(C)C)C3=C2C(=O)CC(C)(C)C3)cc(OC)c1OC (stereo not drawn)	?	-14.8%[46.1 µM]	-7.9%	4.8%	-81.8*
CCOC(=O)CC(=O)CSc1nc(CC)c(C)cc1C#N	?	17.3%	11.0%	14.6%	-89.1*
Cc1cc(C)n(-c2ccc(OCC(=O)O)nn2)n1	10.9%	-25.3%	-14.9%	3.6%	-28.6
CSc1nc(-c2ccco2)cc(-c2ccccc2)c1C#N	-25.8%	-1.2%	-23.5%	?	-8.7
